# Values without a mark were called inactive.
# System: Ditylenchus dipsaci
# Test: proportion of mobile D. dipsaci (mixed stage) relative to DMSO control (fraction of DMSO control); higher = more viable, less nematicidal, active = 0.86 or less; extreme values may be limits of the assay
# Settings: 60 µM; 5 days; temperature: 20 °C
# In short: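 The worms, D. dipsaci raised on pea plants in Gamborg B-5 agar, were recovered through a filter funnel into water. Each well of a 96-well plate then held about 20 of them in distilled water plus pinned compound at 60 µM final (0.6% v/v DMSO), and the sealed plates were shaken at 200 rpm at 20 °C for 5 days. Following addition of 2 µL 1 M NaOH, mobile worms were counted by microscopy, and mobility was expressed against DMSO controls as the average of two biological replicates.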
row,Compound,proportion of mobile D. dipsaci
1,O=C(CSc1nnc(-c2ccco2)o1)Nc1ccccc1F,1
2,COC(=O)CSc1nnc(-c2ccc(C(C)(C)C)cc2)o1,1
3,Cc1cc(OCc2nc(-c3ccncc3)no2)ccc1Br,1
4,COc1ccc(OCc2nc(-c3ccccc3)no2)cc1,1
5,Cc1csc(NC(=O)CSc2nnc(-c3cccc(Cl)c3)o2)n1,1
6,CCN(CC)C(=O)CSc1nnc(-c2ccc(Cl)cc2Cl)o1,1
7,COc1ccccc1-c1noc(-c2ccccc2C)n1,1
8,N#Cc1ccc(CSc2nnc(-c3ccco3)o2)cc1,1
9,COc1ccc(-c2noc(COc3ccc(C)c(C)c3)n2)cc1,1
10,COc1nc(-c2ccccc2)ccc1-c1noc(-c2ccccc2C)n1,1
11,Clc1ccccc1-c1noc(-c2ccccc2Cl)n1,1
12,Cc1ccc(OCc2nc(-c3ccc(Cl)cc3)no2)cc1,1
13,c1csc(-c2nnc(-c3cccs3)o2)c1,0.769 (active)
14,Cc1cccc(-c2nc(-c3ccc(Br)cc3)no2)c1,1
15,Cc1cc(C)cc(OCc2nc(-c3ccccc3Cl)no2)c1,1
16,Cc1cc(OCc2nc(-c3ccccn3)no2)cc(C)c1Cl,1
17,COc1ccccc1-c1nc(-c2ccc(Cl)cc2)no1,1
18,Cc1ccccc1OCc1nc(-c2cccc(NC(=O)c3ccco3)c2)no1,1
19,O=C(CSc1nnc(-c2ccco2)o1)c1ccccc1,1

row,Compound,proportion of mobile D. dipsaci
1,COc1ccc(NC(=O)CSc2nnc(-c3ccccc3C)o2)cc1,1
2,Cc1cc(OCc2nc(-c3ccncc3)no2)c(C)c(C)c1Br,1
3,Cc1ccccc1OCc1nc(-c2ccc3c(c2)OCO3)no1,1
4,Fc1ccc(-c2nc(-c3ccc(Br)cc3)no2)cc1,1
5,C=CCOc1cccc(-c2nc(-c3cccnc3)no2)c1,1
6,CCOc1nc(-c2ccc(C)cc2)ccc1-c1noc(-c2ccco2)n1,1
7,O=C(Nc1ccccc1-c1nc(-c2cccnc2)no1)c1ccccc1Cl,1
8,COc1ccc(Cl)cc1-c1nc(-c2ccc3c(c2)OCO3)no1,1
9,CC(C)C(=O)Nc1ccccc1-c1nc(-c2cccnc2)no1,1
10,O=C(CSc1nnc(-c2ccncc2)o1)Nc1ccccc1Cl,1
11,O=C(CSc1nnc(-c2ccncc2)o1)Nc1cc(C(F)(F)F)ccc1Cl,1
12,COc1ccc(Cl)cc1-c1noc(-c2cccc(C)c2)n1,1
13,Cn1c(SCc2cccc(F)c2)nnc1-c1ccco1,1
14,O=C(CSc1nnc(-c2ccccc2)o1)Nc1ccc(Br)cc1F,1
15,CC1CC(C)CN(C(=O)CSc2nnc(-c3ccccc3)o2)C1 (stereo not drawn),1
16,Fc1ccccc1-c1nc(-c2ccc(Cl)cc2)no1,1
17,Cc1ccc(OC(C)c2nc(-c3ccncc3)no2)cc1C (stereo not drawn),1
18,Cc1ccc(-c2nnc(SCc3ccc(Br)cc3)o2)cc1,1
19,CC(=O)Nc1ccc(-c2nnc(SCc3ccccc3)o2)cc1,1
